# Assay outcomes: PubChem BioAssay, National Center for Advancing Translational Sciences (NCATS)
# An excerpt weighted towards active compounds, which were near 21% of everything screened.
# AMA1 RON2 block – qHTS for Inhibitors of AMA1-RON; Towards Development of Antimalarial Drug Lead: Primary Screen. Plasmodium falciparum AMA1 (3D7) - RON2 peptide interaction. Potency, µM (top dose mostly 58.2 µM), inactives show top-dose activity change, negative = inhibition, most hits filed as inhibitors. 0.2% of 360,000 active. AlphaScreen AMA1-biotinylated RON2 peptide binding;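 further: potency means the concentration at half of the fitted maximal effect; 0% = vehicle wells and -100% = peptide control; nearly all actives have a fitted effect of over 45% in size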
#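 AMA1 (3D7) with his tag at 25 nM final met compounds first, then biotinylated RON2 peptide at 25 nM; detection used donor plus acceptor beads, 10 µg/mL apiece, read by AlphaScreen after 30 min at room temperature.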
# Shiga toxin inh – A qHTS for Small Molecule Inhibitors of Shiga Toxin; 9.2% of 290,000 active; inhibition, % at 38.7 µM; Vero cells, Shiga toxin protein synthesis inhibition reporter; in the data active means inhibition mostly above about 28%, no sharp cut-off; inactive means mostly below about 43%; further: 0% is about no effect
# Pf growth 48h – Primary qHTS for delayed death inhibitors of the malarial parasite plastid, 48 hour incubation. AID 504832, 2011. P. falciparum luciferase growth in erythrocytes, 48 h. Potency, µM (titrated, usually from 28.7 µM), for inactives: at the top dose activity change, negative = inhibition, most hits filed as inhibitors. 5.9% of 310,000 active; further: potency means the concentration at half of the fitted maximal effect; on the % scale 0 is the no-effect control and ±100 the full control effect
#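 In quantitative HTS format, infected erythrocytes bearing luciferase-reporter parasites were treated for a single generation at 37 C. Luminescence after adding detection reagent served as the growth measure.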
# HCV inh – qHTS Assay for Inhibitors of Hepatitis C Virus (HCV); Huh7.5.1 HCVcc-Cre infection, luciferase reporter, 44 h; Potency, µM (highest dose often 41.8 µM), without a hit: at the highest dose activity change, negative = inhibition, hits mostly inhibitors; 3.4% of 340,000 active; further: potency means the concentration at half of the fitted maximal effect; on the % scale 0 is the no-effect control and ±100 the full control effect
#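 Compounds are dispensed onto cells plated 4 h earlier at 1,000 per well, with HCVcc-Cre virus (about 0.5 moi) added next. Following 44 h of culture, luminescent signal is measured for 15 sec after 15 min with substrate at room temperature.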
# Cycloheximide cs – Cycloheximide Counterscreen for Small Molecule Inhibitors of Shiga Toxin. max response, %. 12% of 300,000 active. cell reporter, cycloheximide protein synthesis inhibition counterscreen; in the data active means max response mostly above about 13%, no sharp cut-off; inactive means mostly below about 14%; further: read at 38.3 µM for the half of the compounds with a filed dose; 0% is about no effect
# Pf growth 96h – Primary qHTS for delayed death inhibitors of the malarial parasite plastid, 96 hour incubation. 6.9% of 320,000 active. P. falciparum luciferase reporter growth, 96 h. Potency, µM (series often up to 28.7 µM), without a hit: at the top dose activity change, negative = inhibition, actives largely listed as inhibitors; further: potency means the concentration at half of the fitted maximal effect; on the % scale 0 is the no-effect control and ±100 the full control effect
#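 Plates of compound plus infected erythrocytes (2% hematocrit, 0.05% parasitemia final) incubate 96 hours, 37 C, 5% CO2. Detection reagent added; reduced luminescence from the parasites' luciferase reporter flags inhibition.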
# Numbers without * were called inactive; i = inactive; ? = inconclusive; · = not tested or not shown. Unless noted, the call rests on the fitted dose curve; in most records, active means well fitted curve in the direction sought with a large enough effect; inconclusive means small, poorly fitted or top-dose-only effect, or another doubt; inactive means no such curve, though single readings can be large; an effect the other way counts as inactive or inconclusive.
SMILES,AMA1 RON2 block,Shiga toxin inh,Pf growth 48h,HCV inh,Cycloheximide cs,Pf growth 96h
Cc1sccc1/C=N/NC(=O)c1cccc2ccccc12,7%,-29,24%,-9%,9,-2%
CCOC(=O)CC(=O)CSc1nc2cc(C)ccc2cc1C,58%,25,?,?,5,13µM*
CN(C)CC1CCC/C(=C\c2ccc(OC(=O)c3ccc(Cl)cc3)cc2)C1=O (stereo not given),-4%,·,·,11µM*,·,·
O=C(NNC(=O)c1ccccc1OCc1ccccc1)c1ccccc1O,44%,6,?,?,12,?
COCCn1c(SCC(=O)Nc2ccccc2OC)nc2c([nH]c3ccccc32)c1=O,-11%,12,?,-23%,1,9.3µM*
CNCCc1ccccc1,·,-7,2%,·,-7,-26%
CCC(C)(C)n1nnnc1C(c1cc2cc(OC)ccc2[nH]c1=O)N1CCc2ccccc21 (stereo not given),?,-5,10µM*,-30%,-3,3%
COc1ccc2c(=O)cc(-c3cccnc3)oc2c1OC,-10%,-9,2%,12%,-3,-18%
COC(=O)N/N=C/c1ccc(Oc2ccccc2)cc1,10%,92*,84%,11%,46*,63%
Cc1[nH]c(=O)[nH]c(=O)c1S(=O)(=O)Nc1ccc(F)cc1Cl,-8%,-1,27%,24%,-3,?
O=c1c2oc3ccccc3c2ncn1Cc1cccc(Cl)c1,29%,23,-8%,7%,10,?
COc1ccc(-n2nc3c(N4CCC(C(=O)NCC(C)c5ccccc5)CC4)nnc(C)c3c2C)cc1 (stereo not given),-6%,-10,?,11µM*,-7,-15%
CSC1=NCCN1S(=O)(=O)c1ccc(F)cc1,13%,4,-15%,21%,6,32%
O=C(Cn1cnc2ccccc2c1=O)NCCC(=O)Nc1ccc2c(c1)OCCO2,15%,35,52%,22%,4,10µM*
Cc1cc(NC(=O)c2cc(-c3ccc(Br)cc3)on2)no1,-2%,-3,6%,20%,-3,-20%
CCCC(O)(c1ccc(Cl)cc1)C(CN1CCOCC1)c1ccccc1 (stereo not given),-11%,-19,·,?,-4,?
Cc1ccc(CNC(=O)/C=C/c2cccs2)cc1,11%,78*,57%,1%,27*,5%
CCOc1ccc(Cc2nc(-c3nonc3N)no2)cc1OCC,7%,19,-9%,?,2,1.5µM*
CC(=O)Nc1ccc(S(=O)(=O)NCC(=O)N2CCN(S(=O)(=O)c3cccs3)CC2)cc1,20%,·,?,-1%,·,?
C[C@@H]1CN(C(=O)c2cc(COc3cccc(C(F)(F)F)c3)on2)C[C@H](C)O1,-14%,-12,?,-24%,19,8%
CCOc1ccc(CNC(=S)NCc2ccc(OCC)cc2)cc1,17%,9,19%,?,11*,7%
CCOc1ccc2nc(NC(=O)Cn3[nH]c(=O)c4ccccc4c3=O)sc2c1,34%,53*,?,-8%,41*,-25%
COc1ccc2oc3cc(NCCN(C)C)ccc3c(=O)c2c1,18%,·,·,·,·,·
COc1ccc(NC(=O)c2cc(C3CCCCN3C(=O)c3cccs3)on2)c(C)c1 (stereo not given),-10%,·,·,·,·,·
CC1CC(C)(C)CC2(C1)NC(=O)N(CC(=O)N1CCN(S(=O)(=O)c3cccs3)CC1)C2=O (stereo not given),-9%,·,9.3µM*,17%,·,?
CCC1=NN(C(=O)c2ccc(Br)cc2)C(O)(c2ccccc2)C1 (stereo not given),20%,-9,58%,-20%,2,45%
Cc1cc(NC(=O)Nc2cc(F)ccc2F)no1,-9%,35,39%,-9%,9.2*,152%
NS(=O)(=O)c1ccc(NC(=S)NC(=O)/C=C/c2ccco2)cc1,?,-13,23%,2%,1,?
